Values without a mark were called inactive.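 How the source made its calls: active means compound with fitted CDK2 half-maximal potency at or below twice its top tested dose; inconclusive means flat curve near 30 to 70% inhibition, or poor fit; inactive means the rest.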
molecular target: Cyclin-dependent kinase 2 (Homo sapiens) + Cyclin-A2 (Homo sapiens) (UniProt P20248+P24941); test: blockade of human CDK2 kinase activity – biochemical, dry powder, set 3, selectivity assay for Dyrk1A inhibitor project, dose response (AID 651681); details: CDK2/cyclin A ADP-Glo luminescence, histone H1 peptide; series mostly up to 10 µM; inhibition: at the top concentration
Sequence (P20248 whole entry, looked up, one chain of several): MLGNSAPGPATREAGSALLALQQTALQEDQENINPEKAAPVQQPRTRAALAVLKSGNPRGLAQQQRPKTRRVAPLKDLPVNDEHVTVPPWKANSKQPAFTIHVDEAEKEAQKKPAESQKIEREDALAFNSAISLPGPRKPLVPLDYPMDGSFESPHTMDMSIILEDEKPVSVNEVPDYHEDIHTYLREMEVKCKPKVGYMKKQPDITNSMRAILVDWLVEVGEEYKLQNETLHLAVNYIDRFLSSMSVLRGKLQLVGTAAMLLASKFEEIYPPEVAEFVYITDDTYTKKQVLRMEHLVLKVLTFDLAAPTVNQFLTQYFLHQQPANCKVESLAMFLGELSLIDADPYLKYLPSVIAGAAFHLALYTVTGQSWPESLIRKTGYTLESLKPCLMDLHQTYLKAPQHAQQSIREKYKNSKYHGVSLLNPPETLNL

Compound	inhibition [%]
O=C(NCc1ccco1)c1sc2ccccc2c1Cl	-15.9
CCCCN(c1nc2ccccc2s1)S(=O)(=O)c1ccc(Cl)cc1	8.6
CN(CC(=O)Nc1nc2ccc(Cl)cc2s1)S(=O)(=O)c1ccc(Cl)cc1	-5.29
Cc1csc(NC(=O)C2CCCN(S(=O)(=O)c3cccc4nonc34)C2)n1 (configuration not stated)	10.9
CN(CC(=O)Nc1nc2ccc(F)cc2s1)S(=O)(=O)c1ccc(Cl)cc1	-5.71
COc1ccc2nc(NC(=O)CN(C)S(=O)(=O)c3ccc(F)cc3)sc2c1	-9.78
COc1ccc(C2=Nn3c(nnc3-c3ccncc3)SC2)cc1	9.2
COc1ccc(OC)c(C2=Nn3c(nnc3-c3ccccc3)SC2)c1	1.24
CCOc1ccc2nc(NC(=O)COc3ccc(Cl)c(OC)c3)sc2c1	1.54
Cc1ccc(S(=O)(=O)N(C)CC(=O)Nc2nc3ccccc3s2)cc1	-4.96
COc1ccc2nc(NC(=O)C3CCCN(S(=O)(=O)c4cccc5nonc45)C3)sc2c1 (configuration not stated)	-1.81
COc1ccc2c(Cl)c(C(N)=O)sc2c1	-7.83
Cc1sc(NC(=O)CSCc2ccccc2)nc1-c1ccccc1	-1.28
COc1ccc(OC)c(C2=Nn3c(nnc3-c3ccccn3)SC2)c1	4.06
Cc1cccc2sc(NC(=O)CN(C)S(=O)(=O)c3ccc(Cl)cc3)nc12	6.5
COc1ccc2c(Cl)c(C(=O)NC(C)C)sc2c1	6.28
COc1ccc2c(Cl)c(C(=O)NCc3ccccc3)sc2c1	0.997
Cc1ccccc1S(=O)(=O)Cc1ccc(C(=O)NC(C)c2ccc3c(c2)OCCO3)o1 (configuration not stated)	-2.08
COc1ccc(OC)c(C2=Nn3c(nnc3-c3ccncc3)SC2)c1	5.48
COc1ccc(NC(=O)C2CCCN(S(=O)(=O)c3cccc4nonc34)C2)cc1 (configuration not stated)	-3.75
COc1ccc2nc(NC(=O)C3CCN(S(=O)(=O)c4cccnc4)CC3)sc2c1	13
COc1ccc(CNC(=O)c2sc3ccccc3c2Cl)cc1	1.25

Reference: PubChem BioAssay AID651681 (Broad Institute, 2012)
